Rows were chosen to be rich in hits. Some 2.4% of all compounds tested hit in one or more screens of this group.
D2 antag = HTS Assay for Allosteric Antagonists of the Human D2 Dopamine Receptor: Primary Screen for Antagonists; D(2) dopamine receptor (Homo sapiens), P14416; HEK293 TREx D2 cells, calcium flux, dopamine EC80; inhibition, % at 10 µM; 340,000 tested, 2% active; AID 485344, 2010; in the data active = inhibition above about 30%; inactive = below that, where a call was filed; also: 0% is about no effect
Target sequence (P14416 whole entry, looked up): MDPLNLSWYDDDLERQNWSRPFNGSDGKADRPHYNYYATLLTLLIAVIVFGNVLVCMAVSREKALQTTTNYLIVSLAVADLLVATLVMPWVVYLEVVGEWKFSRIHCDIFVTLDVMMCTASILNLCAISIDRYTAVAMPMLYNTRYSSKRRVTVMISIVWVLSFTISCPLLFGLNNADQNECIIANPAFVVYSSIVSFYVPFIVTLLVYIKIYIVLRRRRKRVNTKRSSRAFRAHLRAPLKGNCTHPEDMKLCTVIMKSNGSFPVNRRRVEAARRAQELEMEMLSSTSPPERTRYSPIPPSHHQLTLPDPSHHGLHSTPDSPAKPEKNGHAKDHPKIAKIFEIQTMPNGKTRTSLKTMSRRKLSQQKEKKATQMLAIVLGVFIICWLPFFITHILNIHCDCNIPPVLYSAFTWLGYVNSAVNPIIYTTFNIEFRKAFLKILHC
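Calcium flux kinetic readout in an inducible HEK293 TREx D2 line plated overnight at 30 C. After 180 s compound exposure, an EC80 dopamine challenge follows with another 180 s kinetic read to detect antagonism.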
D2 ag-1 = Beta-Arrestin HTS for Positive Allosteric Modulators of the Human D2 Dopamine Receptor: Agonists; activation, % (concentration not given with the values); DiscoveRx PathHunter D2 beta-arrestin, luminescence, 90 min; 100% = 57 uM dopamine signal; AID 624465, 2012; 360,000 tested, 0.084% active; in the data active = activation above about 40%; inconclusive = between about 15% and that limit
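Agonist mode: compounds alone added to overnight-plated D2 PathHunter cells for 90 min at 37 C, with 57 uM final dopamine (EC100) defining full response. Beta-arrestin recruitment detected by chemiluminescent reagent, read after 1 h at ambient temperature.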
D2 PAM-1 = Beta-Arrestin HTS for Positive Allosteric Modulators of the Human D2 Dopamine Receptor: Potentiators; D(2) dopamine receptor (Homo sapiens), P14416; DiscoveRx D2 beta-arrestin cells, luminescence, 90 min; 100% = 57 uM dopamine signal; potentiation, % (no concentration beside the values); 360,000 tested, 0.23% active; AID 624464, 2012; in the data active = potentiation above about 50%; inconclusive = mostly about 30% to 49%
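PathHunter D2 cells, attached overnight at 37 deg C, received compound in DMSO plus dopamine at EC20 (50 nM final) for 90 min at 37 deg C. Beta-arrestin recruitment was read as luminescence after 1 h with detection reagent at ambient temperature.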
D2 ag-2 = HTS Assay for Allosteric Agonists of the Human D2 Dopamine Receptor: Primary Screen for Agonists; D(2) dopamine receptor (Homo sapiens), P14416; HEK293 T-REx D2 cells, calcium flux agonist mode; activation, % at 2 µM; 340,000 tested, 0.53% active; AID 485358, 2010;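 active = activation over 3 SD above normal in the single-dose calcium agonist read, cut at about 30% in these data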; also: 0% is about no effect
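HEK293 Trex D2 cells, tetracycline-induced, o/n 30 C 5% CO2; no-wash Ca dye, RT 30–90 min; 10-cycle baseline, 23 nl cpd added, kinetic Ca read 180 s; agonist hits = positive Ca response.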
D2 PAM-2 = HTS Assay for Positive Allosteric Modulators of the Human D2 Dopamine Receptor: Primary Screen for Potentiators; D(2) dopamine receptor (Homo sapiens), P14416; HEK293 T-REx D2, calcium flux, EC20 dopamine potentiation; potentiation, % at 10 µM; 340,000 tested, 0.34% active; AID 485347, 2010;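 active = potentiation over 3 SD above the plate norm, cut at about 30% in these data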; also: 0% is about no effect
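Tetracycline-induced Hek293 Trex D2 cells, force-coupled to calcium, loaded with no-wash calcium dye. Compound added with 180 s kinetic read for agonism, then EC20 dopamine and a further 180 s read for potentiation.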
An asterisk follows results filed as active; ? = inconclusive; . = no result given.

SMILES	D2 antag	D2 ag-1	D2 PAM-1	D2 ag-2	D2 PAM-2
CCOc1ccc(CN(C)CC(O)COC(c2ccc(OC)cc2)c2ccc(OC)cc2)cc1 (configuration not stated)	30*	4	-10	0	0
COc1cccc(NC(=O)CSCn2nnc3c(=O)[nH]c(Cc4ccc(F)cc4)nc32)c1	.	.	.	-1	-3
Cc1ccc(C(=O)O/N=C2\CCSc3ccc(C)cc32)cc1	-4	-3	0	0	0
CCOc1ccc(CNC(=O)C2CCN(S(=O)(=O)N3CCCCC3)CC2)cc1	.	.	.	0	6
CCN1CCN(C(=O)c2ccc3c(c2)N(Cc2ccc(Cl)cc2)C(=O)c2ccccc2S3(=O)=O)CC1	.	.	.	.	-23
CCc1cc2ccc(OC)cc2nc1SCC(=O)NNC(C)=O	57*	-6	-4	-3	-2
CC1(C)CC(=O)C2=C(C1)N(c1ccccc1)C(=O)C2(O)C(F)(F)F (configuration not stated)	36*	-10	-5	0	1
CC(C)(C)c1ccc(C(=O)NNc2ncnc3c2cnn3-c2ccc(Cl)cc2)cc1	.	.	.	0	-8
O=C(Nc1ccccc1-c1nnn(CC(=O)N2CCCc3ccccc32)n1)c1ccc(Cl)cc1	47*	0	-9	1	6
Cc1ccc(CN2C(=O)C(=O)c3cc(Br)cc(C)c32)cc1	.	.	.	13	7
Cc1cccc(CN2CCN(c3nc4nonc4nc3NC3CC3)CC2)c1	-5	-5	-2	0	5
Cc1ccccc1NC(=O)NCCCN1CCN(C)CC1	3	2	5	0	9
Cc1ccc(C2=NS(=O)(=O)N(C)C(C(=O)Nc3ccc4c(c3)OCO4)=C2)cc1	-33	1	-10	0	-21
Cc1ccc(OCCCCNC(C)(C)C)c([N+](=O)[O-])c1	-8	-2	-32	0	-15
COC(=O)c1c(NC(=O)c2ccco2)sc(C(=O)N(C)C)c1C	-21	-3	-12	1	77*
Cc1c(NC(=O)CSc2ccccc2F)c(=O)n(-c2ccccc2)n1C	-16	-3	0	-1	46*
N=C1/C(=C\c2coc3ccccc3c2=O)C(=O)N=C2SC(c3ccncc3)=NN12	17	5	2	59*	-8
COc1ccc(-c2nn(C)c3sc(C(=O)Nc4cc(OC)c(OC)c(OC)c4)cc23)cc1OC	.	.	.	0	16
COCCn1c(C)cc(C(=O)COC(=O)c2ccc[nH]c2=O)c1C	62*	0	4	0	4
CCn1cc([N+](=O)[O-])c(C(=O)N2N=C3/C(=C/c4cccs4)CCCC3C2c2cccs2)n1 (configuration not stated)	-6	-2	-4	-1	43*
CC(=O)c1cccc(NC(=O)c2ccc3nc(C(C)C)oc3c2)c1	.	.	.	1	1
Cc1ccc(N2CC(NC(=O)c3cccs3)CC2=O)cc1C (configuration not stated)	.	.	.	1	-5
CN1CCN(C2=Cc3ccc(Cl)cc3Sc3ccc(F)cc32)CC1	103*	-5	-25	0	-33
COc1ccc(C(C)(C)C)cc1NC(=O)CCCn1c(=O)oc2ccccc21	51*	-3	-22	-2	-28
Cn1c2ccc(F)cc2c2ncn(CCN3CCOCC3)c(=O)c21	5	-1	-3	2	-2
SMILES	D2 antag	D2 ag-1	D2 PAM-1	D2 ag-2	D2 PAM-2
CCN(CC)CCNC(=O)c1cc([N+](=O)[O-])c(N(C)C)cc1OC	94*	-2	-14	-1	-21
O=C(Nc1nc2n(n1)C(c1ccc(Cl)cc1)CC(c1ccc(Cl)cc1)N2)c1ccco1 (configuration not stated)	32*	-3	-15	0	-10
O=C(NCCS(=O)(=O)N1CCN(c2ccc(F)cc2)CC1)c1ccco1	33*	-4	-7	0	-13
COc1ccc(C2c3ccc4ccccc4c3Oc3ncn(CCO)c(=N)c32)cc1OC (configuration not stated)	.	-1	4	.	.
O=C(Cc1ccccc1)NC1CCN(Cc2ccccc2)CC1	36*	-12	-20	1	-27
COc1ccc(CN2CCn3ncc(C(=O)Nc4cc(C)cc(C)c4)c3C2=O)cc1	38*	0	1	0	-1
CC(C)CCNc1nc(N)c([N+](=O)[O-])c(NCC2CCCO2)n1 (configuration not stated)	24	2	-31	32*	2
O=C1C(Cl)=C(NCCN2CCOCC2)C(=O)c2ccccc21	36*	5	11	1	-7
O=C(CNc1ccccc1)N/N=C/c1ccc2c(c1)OCO2	37*	0	-10	0	-8
COc1ccc(NC(=O)CN2CCN(S(=O)(=O)c3ccc(Br)cc3)CC2)c(OC)c1	-10	1	-5	0	-8
COc1ccc(NC(=O)NCCN2CCN(c3cc(OC)ccc3OC)CC2)cc1	-8	-3	-3	0	-8
Cc1c(C)n(C)c2ccc(C(=O)NCCCN3CCN(c4ccc(F)cc4)CC3)cc12	-17	-5	-37	0	-23
O=C(O)c1cc(S(=O)(=O)Nc2cccc(Oc3ccccc3)c2)ccc1Br	12	-2	-4	-2	39*
CCOC(=O)CSc1nnc(Cc2ccccc2)n1-c1cccc(Cl)c1	-3	-5	0	1	32*
COc1ccc(-n2c(-c3ccc(Br)cc3)n[nH]c2=S)cc1	31*	-3	-4	0	-8
CC(C)Nc1nc(Cl)nc(NN(C)c2nc(N(C)C)nc(N(C)C)n2)n1	34*	-4	0	-1	-9
COC(=O)CCC(=O)OC	.	-6	-33	.	.
CCCCC[n+]1ccn(-c2nc3ccccc3nc2[N-]S(=O)(=O)c2ccc(C)cc2)c1	38*	-2	-10	0	-2
O=C(CCNS(=O)(=O)c1ccc(Br)cc1)NC1CCN(Cc2ccccc2)CC1	.	-2	-43	.	.
O=C(ON=C1CCN(S(=O)(=O)c2ccccc2)CC1)c1cccc(Cl)c1	-17	-3	-10	-2	34*
COc1ccc(/C=C/C(=O)Nc2ccccc2C(=O)N2CCCC2)cc1	-3	1	14	0	9
COc1ccc2nc3sc(C(=O)Nc4cc(Cl)c(OC)cc4OC)cc3cc2c1	.	.	.	-1	-8
O=C(CSc1nc(=O)[nH]c2c1CCCC2)Nc1ccc(Cl)c(Cl)c1	.	.	.	0	-2
N/C(=N\OC(=O)c1ccc(Cl)cc1)c1cccnc1	8	?	27	0	-10
Cc1cc(C)c(C(=O)OCc2csc(CC(=O)Nc3ccccc3C)n2)c(C)c1	-8	2	0	0	13
Cc1cc(OCc2nn[nH]n2)c2c(-c3ccccc3)cc(=O)oc2c1	51*	-3	-1	-1	4
CCOc1ccccc1NC(=O)CSc1nnc2c(CC)c(C)nc(N)n12	35*	-1	-5	3	.
CCCOc1c(Cl)cc(C(=O)N(Cc2cccc(OC)c2)C2CCS(=O)(=O)C2)cc1Cl (configuration not stated)	.	.	.	0	2
